Bioassay records from PubChem BioAssay.
MRP-1 activ: H69AR viability gain despite doxorubicin, primary screen, MRP-1 activator project, H69AR cells, CellTiter-Glo; viability rescue; 0.61% of 140,000 active; viability increase, % at 10 µM;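 active means viability gain under doxorubicin at or above a set limit, the compound median plus 3 SD, cut at about 4.7% in these data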;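 further: MRP-1 overexpressing cells given doxorubicin 25 µM after compound pretreatment; 18-22 h compound pretreatment then 72 h with doxorubicin before readout; 0% = doxorubicin-only wells and 100% = vehicle-treated cells without doxorubicin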
LYP act: LYP phosphatase activators, primary screen, biochemical, DiFMUP fluorescence, 2 µM; activation, % at 2 µM; Tyrosine-protein phosphatase non-receptor type 22 (Homo sapiens), Q9Y2R2; AID 697, 2007; recombinant LYP; 0 = plate median, 100 = signal doubled; 0.11% of 96,000 active;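 active means activation at 2 µM above a set limit, the mean plus 5 SD, cut at about 37% in these data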
Target sequence (Q9Y2R2 whole entry, looked up): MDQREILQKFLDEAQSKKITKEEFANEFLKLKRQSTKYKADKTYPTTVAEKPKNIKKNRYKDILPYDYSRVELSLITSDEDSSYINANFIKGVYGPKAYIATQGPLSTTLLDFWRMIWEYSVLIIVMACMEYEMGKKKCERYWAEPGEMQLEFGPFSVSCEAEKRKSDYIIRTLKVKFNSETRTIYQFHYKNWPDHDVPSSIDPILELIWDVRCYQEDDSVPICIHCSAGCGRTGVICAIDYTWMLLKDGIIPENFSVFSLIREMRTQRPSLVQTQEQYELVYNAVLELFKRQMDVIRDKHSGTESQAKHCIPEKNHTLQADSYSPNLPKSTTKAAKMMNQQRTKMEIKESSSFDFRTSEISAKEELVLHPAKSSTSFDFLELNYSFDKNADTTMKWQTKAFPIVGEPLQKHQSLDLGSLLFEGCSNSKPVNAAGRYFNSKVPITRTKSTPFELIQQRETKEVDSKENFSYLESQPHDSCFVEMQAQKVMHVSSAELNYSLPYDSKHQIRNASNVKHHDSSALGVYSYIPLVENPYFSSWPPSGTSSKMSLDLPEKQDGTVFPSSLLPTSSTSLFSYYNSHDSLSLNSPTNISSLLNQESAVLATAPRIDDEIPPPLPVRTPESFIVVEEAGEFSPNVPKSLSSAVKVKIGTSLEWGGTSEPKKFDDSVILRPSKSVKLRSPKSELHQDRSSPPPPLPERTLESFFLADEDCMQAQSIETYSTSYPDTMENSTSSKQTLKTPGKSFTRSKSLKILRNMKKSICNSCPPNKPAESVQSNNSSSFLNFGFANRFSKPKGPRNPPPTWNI
MRP reversal: reversal of MRP1-mediated doxorubicin resistance, primary screen, H69AR cells, doxorubicin co-treatment; H69AR cells + 2 uM doxorubicin, CellTiter-Glo, 72 h; differential viability (reversal), % at 10 µM; 0.04% of 85,000 active;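 active means viability drop by adding the cancer drug above about 55%, with treated viability meeting a 40% cutoff, limit read from the data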;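 further: viability without doxorubicin minus viability with 2 µM doxorubicin for each compound; larger differential means the compound sensitizes cells more to doxorubicin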
FAK blocker: FAK kinase inhibitors, primary screen, biochemical; 0.84% of 97,000 active; AID 727, 2007; inhibition, %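 (tested at 7 µM)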; Focal adhesion kinase 1 (Homo sapiens), Q05397; biochemical FAK kinase activity assay;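 further: 0% = DMSO and 100% = reference compound high control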
PTPN22 inh 2: PTPN22 phosphatase inhibitors, primary screen, biochemical, DiFMUP fluorescence, 2 µM | inhibition, % at 2 µM | recombinant LYP catalytic domain | 0.21% of 96,000 active;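 active means inhibition at 2 µM at or above a set limit, the screen mean plus 3 SD, cut at about 24% in these data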;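 further: 0% = DMSO with enzyme and 100% = enzyme fully blocked by orthovanadate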
PLAP activator: PLAP enzyme activators, biochemical, luminescence, HTS; purified PLAP enzyme, luminescent substrate read-out; stronger effect = higher value; Alkaline phosphatase, placental type (Homo sapiens), P05187; 1.2% of 96,000 active; activation fold at 20 µM; AID 696, 2007; in the data active means activation fold above about 2
FAK inh confirm: FAK kinase inhibitors, retest, confirmation, biochemical; shares compounds with FAK blocker; inhibition, % at 7 µM; 28% of 750 active; AID 794, 2007; FAK kinase biochemical inhibition assay
* hit, by the source's call; x = not tested or not shown. Only some compounds are listed: those with a hit (about 2.2% of all), similar ones and a draw of the others. Unless noted, no stated cut-off is given here; in the data, active means inhibition above about 19%; inactive means the rest.

SMILES | MRP-1 activ | LYP act | MRP reversal | FAK blocker | PTPN22 inh 2 | PLAP activator | FAK inh confirm
O=C(Nc1nc(-c2ccccn2)cs1)c1ccc(Cl)s1 | -6 | x | 1 | x | x | 1.2 | x
Clc1ccc2[nH]cc(-c3nnnn3-c3ccccc3)c2c1 | -4 | 4 | x | 33* | 2 | 1.1 | 20*
Cc1ccc(C(=O)NCC(=O)NCC(=O)OCC(=O)c2cccs2)cc1 | -2 | x | x | x | x | x | x
NC1=NC2CS(=O)(=O)CC2S1 (stereo not given) | -1 | x | x | x | x | x | x
COc1ccc(-c2csc(NC(=O)c3nc(-c4ccccc4)oc3C)n2)cc1 | 0 | -6 | x | -3 | 11 | 1 | x
CCN(CC)C(=O)CSc1nc(N)c2c3c(sc2n1)CC(C)CC3 (stereo not given) | 0 | -2 | -43 | 28* | 0 | 1.8 | 32*
COc1cc(SC)ccc1C(=O)NCCOc1c(C)cc(C)cc1C | 0 | -1 | x | -1 | 4 | 1 | x
CCCCNC(=O)c1ccc(CNc2c(N3CCC(C(=O)OCC)CC3)c(=O)c2=O)cc1 | -2 | -2 | 8 | -4 | 0 | x | x
COc1ccc(C2NC(=S)NC3=C2CCc2cc(OC)ccc23)cc1 (stereo not given) | -2 | -13 | x | -1 | 15 | 1 | x
Cc1ccc2[nH]c3c(N4CCCCCC4)ncnc3c2c1 | -3 | -1 | 7 | 42* | -2 | 0.8 | 19
Cc1ccc2[nH]c3c(N4CCN(Cc5ccc6c(c5)OCO6)CC4)ncnc3c2c1 | -5 | -10 | -5 | 38* | 7 | 1 | 18
CCCCOC(=O)c1ccc(NC(=O)CSc2nncn2C)cc1 | 0 | 2 | 0 | 7 | -2 | 1.6 | x
COc1cccc(Nc2ncnc3nc[nH]c23)c1 | -3 | -8 | -1 | 23* | 8 | 1.5 | 5
Cc1cc(C)cc(OCC(=O)Nc2ccc(N3CCCC3)cc2)c1 | -3 | -17 | 12 | 39* | 16 | 1.3 | 40*
CCOc1ccc(/C=C\C(C)=N\O)cc1 | -2 | 8 | -29 | 20* | -11 | 1 | 8
Cc1ccc(Cl)cc1NC(=S)NCc1cccn1C | -2 | x | x | x | x | x | x
Cc1n[nH]c(C)c1CCc1nc2c3ccccc3nc(SCC(=O)Nc3ccccc3F)n2n1 | -1 | 3 | -8 | 21* | -6 | 2.2* | 16
Cc1cc(C)c2c(N)c(S(=O)c3ccc(C(C)(C)C)cc3)sc2n1 (stereo not given) | -1 | -5 | x | 3 | 10 | 1.5 | x
Oc1ccc(N=Cc2ccc(-c3cccs3)s2)cc1 | -2 | -1 | -14 | 43* | -2 | 0.9 | 2
CN1CCc2nc3ccc(Cl)cc3c(-c3ccccc3Cl)c2C1 | 0 | x | x | x | x | x | x
CCC(=O)NCc1cc(-c2nn(C)c(=O)c3ccccc23)ccc1C | -5 | -1 | -21 | 0 | 3 | 1 | x
CCN(CC)S(=O)(=O)c1ccc(N2CCOCC2)c(NS(=O)(=O)c2ccc(C)c(C)c2)c1 | -2 | x | x | x | x | x | x
COc1cc(NC(=O)CN2C(=O)NC(C)(c3ccc4ccccc4c3)C2=O)c(C)cc1[N+](=O)[O-] (stereo not given) | -3 | x | x | x | x | x | x
COc1ccc(-c2nc(-c3cccs3)c(-c3cccs3)[nH]2)cc1OC | -2 | -6 | -10 | 22* | 7 | 1.6 | 23*
COc1ccc(C(=O)Nc2ccc(N3CCCC3)cc2)cc1 | -1 | -13 | 3 | 32* | 15 | 1.3 | 13
SMILES | MRP-1 activ | LYP act | MRP reversal | FAK blocker | PTPN22 inh 2 | PLAP activator | FAK inh confirm
CCOC(=O)c1cccc2c1-c1ccccc1/C2=N/O | -1 | 3 | -31 | 49* | -4 | 1.2 | 26*
O=C(C1=NN[C@@H]2C(=O)N(c3ccccc3C(F)(F)F)C(=O)[C@H]12)c1ccc2ccccc2n1 | -1 | x | x | x | x | x | x
COc1ccc(-c2cn[nH]c2N)c(OC)c1 | -1 | -11 | 2 | 31* | 7 | 0.8 | 1
O=C(Oc1ccccc1C(=O)Nc1ccccc1)c1ccccc1Br | -2 | x | x | x | x | x | x
COc1ccc(C2OC(=O)CC2C(=O)NC2CCCCCC2)cc1OC (stereo not given) | -2 | -5 | -3 | 21* | 6 | 1 | 2
COc1ccc(-c2cc(C(=O)O)c3c(C)nn(-c4ccccn4)c3n2)cc1 | -2 | 2 | -13 | -5 | 1 | 1 | x
COCCn1c(=NC(=O)C(C)(C)C)sc2cc([N+](=O)[O-])ccc21 | 0 | x | x | x | x | x | x
O=C(NCCO)c1cccc(Nc2nc(-c3ccccc3)c3cc(Cl)ccc3n2)c1 | -3 | -2 | x | 33* | 6 | 1.4 | 1
Oc1c(C=Nc2cccc3cccnc23)sc2ccccc12 | -6 | -4 | -6 | 4 | 4 | 0.9 | x
CCOC(=O)c1cnc2ccc(OC)cc2c1Nc1ccc2c(c1)OCCO2 | -4 | 3 | x | 24* | 3 | 1 | 11
O=c1[nH]c2ccccc2cc1-c1noc(-c2cccnc2)n1 | 0 | -8 | -2 | 7 | 7 | 0.9 | x
O=C1C=C(Nc2ccccc2O)c2ccccc2C1=O | -6 | 0 | -1 | 23* | 4 | 0.7 | 15
Nc1c(C(=O)Nc2ccccc2)sc2nc(-c3ccco3)ccc12 | -4 | 3 | -17 | 26* | -6 | 1.3 | -3
O=C(CSc1n[nH]c(=O)[nH]c1=O)N/N=C/c1ccccc1 | -3 | x | x | x | x | x | x
Cn1c(CCN2CCCCC2)nc2cc(NC(=O)NC3CCCCC3)ccc21 | -6 | x | 6 | x | x | 1.3 | x
Cc1ccc2nc(C(C)O)[nH]c2c1 (stereo not given) | -1 | -10 | -1 | 1 | 11 | 1.1 | x
O=C1c2ccccc2-c2onc3ccc(NCCCn4ccnc4)c1c23 | -8 | 4 | -21 | 36* | -5 | 1.5 | 27*
CC1CCN(S(=O)(=O)c2ccc(NC(=O)Cn3nnc(-c4ccccc4F)n3)cc2)CC1 | -4 | 11 | -12 | 19* | -8 | 1 | 8
CC1CCCC(NC(=O)C2CCCN2S(=O)(=O)c2cccc3nsnc23)C1C (stereo not given) | 0 | -11 | 21 | -1 | 10 | 1.5 | x
CCOc1ncccc1C(=O)N(C)CC(=O)Nc1ccccc1SC | -1 | x | x | x | x | x | x
Nc1c(C(=O)Nc2nc3ccccc3s2)sc2nc(-c3cccs3)ccc12 | -7 | -31 | x | 49* | 35* | 1.4 | 27*
Cn1c(=O)oc2cc(S(=O)(=O)NCCC(=O)N3CC=C(c4ccccc4)CC3)ccc21 | -2 | -2 | 1 | -2 | 1 | 1.4 | x
COc1ccc(-c2nc(-c3ccccc3)c(-c3cccs3)[nH]2)cc1OC | -1 | -4 | 7 | 24* | 1 | 2* | 17
O=C(Cn1cnc2ccccc21)N/N=C/C(Br)=C/c1ccccc1 | -3 | x | x | x | x | x | x
